Compound activity deposited in PubChem by several laboratories.
Sampled rows, rich in hits. Any-hit rate of the full collection: about 4%.
GDH-TPI inh – counter-screen for M. tuberculosis FBA inhibitors: GDH-TPI coupled enzymes | GDH-TPI coupled enzyme counterscreen, NADH absorbance | inhibition, % at 4.8 µM | 360,000 compounds, 1.2% hits; in the data active = inhibition above about 30%;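 also: 0% = DMSO wells and 100% = wells lacking the enzyme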
Mtb FBA inh – inhibitors of M. tuberculosis fructose-bisphosphate aldolase. purified M. tuberculosis FBA, fluorescence read-out. inhibition, % at 1 µM. 360,000 compounds, 2.3% hits. P9WQA3; in the data active = inhibition above about 27%;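 also: 0% = vehicle and 100% = reference inhibitor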
Mtb UGM inh – inhibitors of M. tuberculosis UDP-galactopyranose mutase. inhibition, % at 10 µM. 320,000 compounds, 0.06% hits. purified UGM, fluorescence polarization probe displacement. P9WIQ1; in the data active = inhibition above about 10%, passing the limit was not always enough
RecA splice inh – inhibitors of M. tuberculosis RecA intein splicing; P9WHJ3; AID 2221; inhibition, % (concentration not given with the values); cell-free RecA intein splicing, fluorescence; 290,000 compounds, 0.75% hits; in the data active = inhibition above about 30%;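 also: 0% = vehicle wells and 100% = reference inhibitor control wells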
Target sequence (P9WHJ3 whole entry, looked up, canonical isoform): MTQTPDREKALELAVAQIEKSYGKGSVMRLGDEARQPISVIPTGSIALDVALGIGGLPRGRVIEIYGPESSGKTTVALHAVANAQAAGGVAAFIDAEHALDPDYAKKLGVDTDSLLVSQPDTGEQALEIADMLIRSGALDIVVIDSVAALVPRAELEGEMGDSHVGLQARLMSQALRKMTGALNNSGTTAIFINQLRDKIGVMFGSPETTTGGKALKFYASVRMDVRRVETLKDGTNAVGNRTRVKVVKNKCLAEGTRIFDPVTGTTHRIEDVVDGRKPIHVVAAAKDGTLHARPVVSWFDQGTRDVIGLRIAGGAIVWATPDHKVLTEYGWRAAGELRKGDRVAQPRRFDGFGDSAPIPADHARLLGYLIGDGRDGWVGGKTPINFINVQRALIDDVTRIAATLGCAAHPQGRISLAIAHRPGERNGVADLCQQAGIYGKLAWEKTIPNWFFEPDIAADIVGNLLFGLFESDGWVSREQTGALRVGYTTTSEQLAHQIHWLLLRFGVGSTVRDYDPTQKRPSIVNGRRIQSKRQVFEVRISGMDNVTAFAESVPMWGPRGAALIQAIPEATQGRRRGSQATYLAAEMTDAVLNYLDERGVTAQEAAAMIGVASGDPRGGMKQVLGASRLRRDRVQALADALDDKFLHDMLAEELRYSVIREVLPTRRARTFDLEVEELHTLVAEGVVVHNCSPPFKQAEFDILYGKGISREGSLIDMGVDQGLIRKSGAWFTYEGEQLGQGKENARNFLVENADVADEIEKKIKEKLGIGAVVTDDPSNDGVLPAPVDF
Rv3671c protease – inhibits the M. tuberculosis serine protease Rv3671c. P9WHR9. inhibition, % at 5.96 µM. 320,000 compounds, 0.048% hits. AID 2606; in the data active = inhibition above about 38%;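 also: extracellular domain of Rv3671c used as enzyme; 0% = enzyme with DMSO and 100% = no enzyme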
Mtb betalactam – beta-lactam sensitization of Mtb H37Rv | AID 434955 | inhibition, % at 25 µM | M. tuberculosis H37Rv growth with meropenem, percent inhibition | 330,000 compounds, 0.27% hits; call rule not given here;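 also: growth measured after seven days incubation then overnight dye step; 0% = bacteria only wells and 100% = bacteria with antibiotic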
* marks the source's active call; other numbers are inactive results; i = inactive; · = no result given; + = active, no number.

SMILES | GDH-TPI inh | Mtb FBA inh | Mtb UGM inh | RecA splice inh | Rv3671c protease | Mtb betalactam
Clc1ccccc1NN=Cc1ccccn1 | 47* | -1 | · | · | · | ·
CC1=CC(c2ccccc2)n2nc(N3C(=O)C4CC=CCC4C3=O)nc2N1 (stereo unspecified) | 3 | 175* | 1 | -11 | 1 | -6
Cc1cc(Br)ccc1Nc1nc(N)nc(N)c1N=O | 32* | 5 | · | · | · | ·
NS(=O)(=O)c1ccc(CNC(=O)C2CCCN2C(=O)c2cccs2)cc1 (stereo unspecified) | 2 | 0 | 1 | · | -2 | 4
Cc1cccc(C(=O)NC2C(=O)NNC2c2ccc(Cl)cc2)c1 (stereo unspecified) | 3 | -2 | -1 | 92* | -26 | 7
CCOc1ccc(S(=O)(=O)N2CCN(C(=O)CCOc3ccccc3C)CC2)cc1 | -2 | 1 | -3 | 3 | 3 | -11
O=c1oc2ccccc2cc1-c1cn2ccccc2n1 | 30 | 4 | -2 | · | -6 | 6
Clc1cccc(-c2nc3c4ccccc4ccn3c2Cc2ccsc2)c1 | · | 6 | · | · | · | ·
Cn1c(C(=O)O)cc2c(=O)n3ccccc3nc21 | 13 | + | 8 | -416 | 10 | -8
CCOC(=O)CCc1c(C)nc2cc(-c3ccc(F)cc3)[nH]n2c1=O | 11 | 20 | 3 | -4 | 1 | 6
CC(Sc1ncccn1)C(=O)N1CCc2ccccc21 (stereo unspecified) | -7 | 1 | · | · | · | ·
Cn1c(O)c(N=NC(=N)N)c2ccccc21 | 40* | -2 | 4 | 1 | 5 | -11
CCOC(=O)N1CCN(C2CCCN(C(=O)c3cccc(N(C)C)c3)C2)CC1 (stereo unspecified) | -8 | -1 | 1 | 0 | 2 | 1
Cc1cc(C(=O)N/N=C/c2ccc3c(c2)OCO3)c2ccccc2n1 | 40* | -2 | 2 | -1 | -3 | -11
COc1ccccc1-c1cnc(C(O)c2ccc(C(C)(C)C)cc2)[nH]1 (stereo unspecified) | -4 | 0 | · | · | · | ·
COc1cc(/C=C(/C(=O)c2cccs2)c2nc3ccccc3[nH]2)cc(OC)c1O | 43* | -12 | 0 | 0 | 3 | 29
CCOC(=O)c1cnn2c1[nH]c(=O)c1ccccc12 | 9 | 30* | 0 | · | 0 | -2
Brc1ccc(-c2cn3ccccc3n2)cc1 | 11 | 11 | -3 | 4 | -2 | 12
Cc1ccsc1/C=N/NC(=O)c1c[nH]c2ccccc12 | 45* | 7 | 2 | 0 | -6 | -8
CCCCc1cc(=O)oc2c(CN(CC)CC)c(O)c(Cl)cc12 | 7 | · | 2 | -133 | 2 | 0
CCOc1ccc(-c2cc(C(=O)NC3CCCCC3)[nH]n2)c(C)c1 | 4 | -4 | · | · | · | ·
Cc1cc(=O)oc2c(CN3CCCCC3)c(O)c(Cl)cc12 | 2 | + | 3 | -117 | 0 | 0
NC(=O)NC(=O)COC(=O)c1ccc2c(c1)C(=O)N(Cc1ccccc1)C2=O | 6 | -3 | 1 | 1 | 4 | -6
Cn1nccc1C(=O)NC1CCCc2c1cnn2-c1cc(F)cc(F)c1 (stereo unspecified) | 8 | + | -2 | 3 | -2 | 6
Cc1ccccc1NC(=S)NNC(=O)c1ccncc1 | 12 | 1 | 1 | 2 | 11 | 75
SMILES | GDH-TPI inh | Mtb FBA inh | Mtb UGM inh | RecA splice inh | Rv3671c protease | Mtb betalactam
Cc1noc(NS(=O)(=O)c2ccc(NS(=O)(=O)c3ccc(Cl)cc3)cc2)c1C | 10 | -1 | -1 | · | 1 | -6
COCCn1c(O)c(/C=N/NC(=O)CSC(=S)N2CCCC2)c(=O)[nH]c1=S | 32* | -3 | 2 | · | 1 | -4
CCCC(=O)NC1=C(N2CC2)C(=O)C(NC(=O)CCC)=C(N2CC2)C1=O | 33* | -2 | · | · | · | ·
COc1cc(/C=N\NC(=O)c2ccc(Cn3nc([N+](=O)[O-])c(Cl)c3C)o2)ccc1O | 40* | 5 | 2 | -1 | -1 | -1
CCCc1cc(=O)oc2cc(C)cc(OC(C)C(=O)N[C@@H](Cc3c[nH]c4ccccc34)C(=O)O)c12 (stereo partly specified) | 8 | 3 | 1 | · | -1 | -9
O=[N+]([O-])c1ccc(O)c(/C=N/Nc2ccc(Cl)nn2)c1 | 33* | -1 | -1 | · | 7 | 13
CCOC(=O)C(=CNc1cc(C(F)(F)F)ccc1N1CCOCC1)C(=O)OCC | 32* | 0 | 0 | 0 | 1 | 22
Nc1ccccc1CCc1ccccc1N | 12 | 4 | · | · | · | ·
CC(C)C(=O)N1CCCC1(C)C(=O)NCc1ccc(Cl)cc1 (stereo unspecified) | -4 | 3 | · | · | · | ·
COc1ccc(C(=O)N/N=C\c2ccc(OC)c(COc3ccccc3Br)c2)c(OC)c1 | 35* | 8 | -1 | 5 | -99 | 1
Cn1c(=O)c2cc(NC(=O)NCc3ccccc3)ccc2n1Cc1ccc(Cl)cc1 | -7 | 123* | · | · | · | ·
O=C(NCc1nc2ccccc2[nH]1)c1cccs1 | 7 | -1 | -2 | 1 | 3 | -2
COC(=O)N/N=C\C=C\c1ccc2c(c1)OCO2 | 44* | 3 | 1 | -2 | -6 | 14
COc1ccc(-n2nc(C(=O)NCC(=O)NCc3ccc(F)cc3)c3ccccc3c2=O)cc1 | -6 | -4 | 0 | 1 | -5 | 1
COc1ccccc1/C=N/NC(=S)NCc1ccco1 | 38* | -4 | 1 | 3 | 2 | 15
O=C(NC(=S)Nn1cnnc1)c1ccccc1Cl | -1 | -3 | 13* | -2 | 5 | 2
Cc1noc(C)c1CSCC(=O)Nc1cc(S(=O)(=O)N2CCOCC2)ccc1OC(C)C | 11 | 4 | 4 | 3 | 5 | -3
CN1CCc2nc(SCC(=O)Nc3ccc(F)cc3)c(C#N)cc2C1 | · | · | 1 | 33* | -12 | -1
CCOc1cc(CN2CCc3c([nH]c4ccccc34)C2)ccc1OC | 3 | -1 | -1 | -2 | · | -4
COc1cc(OC)c(C(=O)OCC(=O)NCCC2=CCCCC2)cc1OC | -4 | 0 | 0 | 0 | 2 | 2
CCCn1c(=N)c(S(=O)(=O)c2ccccc2)cc2c(=O)n3ccccc3nc21 | 6 | 21 | 1 | i | 5 | -2
COC(=O)Cc1c(C)c2ccc(OCc3nn[nH]n3)c(C)c2oc1=O | 13 | 160* | 1 | 0 | 0 | -4
Cc1ccsc1C(=O)Nc1ccc(S(=O)(=O)N2CCOCC2)cc1 | -1 | -3 | 3 | · | -2 | -4
